PubChem BioAssay (NCATS)
Records with an inconclusive call do not appear. Active and inactive are the calls of the source. The call rests on the fitted dose curve; in most records, active means well fitted curve in the direction sought with a large enough effect; inconclusive means small, poorly fitted or top-dose-only effect, or another doubt; inactive means no such curve, though single readings can be large; an effect the other way counts as inactive or inconclusive.

Experiments:
[1] = Cellular Toxicity (caspase-3) NIH 3T3 (AID 666);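 further: caspase signal read after 16 h compound exposure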
Outline: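 NIH 3T3, 1000 cells/well, 5 hr settle then 16 hr compound at 37°C; Caspase-Glo 3/7, 20 min RT, luminescence. DMSO = basal, 100 uM tamoxifen = 100%. Hill-equation AC50, qHTS.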

[2] = Cellular Toxicity (caspase-3) Renal Proximal Tubule (AID 667);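 further: cells exposed to compound for 16 hours at 37 °C before detection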
Outline: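 Primary rat proximal tubule cells, 1000/well, 5 h plating at 37 °C, then compound 16 h at 37 °C. Caspase-Glo 3/7 reagent, 1 h RT, luminescence. Normalized to DMSO (basal) and 10 uM staurosporine (100%); Hill-fit AC50.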

[3] = target: Cytochrome P450 3A4 (Homo sapiens) (UniProt P08684); experiment: qHTS Assay for Inhibitors and Substrates of Cytochrome P450 3A4 (AID 884); further: series mostly up to about 57 µM; nearly all actives have a fitted effect of over 50% in size
Chain of Cytochrome P450 3A4 (Homo sapiens) (P08684 whole entry, looked up): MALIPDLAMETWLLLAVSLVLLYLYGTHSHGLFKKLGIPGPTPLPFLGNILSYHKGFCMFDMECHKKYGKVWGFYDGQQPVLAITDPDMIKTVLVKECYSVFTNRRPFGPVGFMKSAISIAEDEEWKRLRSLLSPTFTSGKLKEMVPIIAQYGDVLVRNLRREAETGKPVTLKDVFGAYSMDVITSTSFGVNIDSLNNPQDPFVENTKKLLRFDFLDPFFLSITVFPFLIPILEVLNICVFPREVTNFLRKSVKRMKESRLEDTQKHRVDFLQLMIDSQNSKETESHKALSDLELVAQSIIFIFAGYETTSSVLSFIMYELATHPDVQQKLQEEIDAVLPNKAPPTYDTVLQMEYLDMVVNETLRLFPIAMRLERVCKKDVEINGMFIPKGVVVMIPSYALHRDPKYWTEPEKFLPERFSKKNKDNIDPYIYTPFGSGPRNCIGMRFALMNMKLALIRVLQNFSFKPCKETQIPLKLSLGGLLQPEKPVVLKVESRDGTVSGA
Outline: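 Luminescent readout of luciferin produced by CYP3A4 (20 nM) dealkylation of Luciferin-PPXE, 25 uM (its KM). NADPH-driven reaction ran 60 min at RT after 10 min compound preincubation; data scaled to 57 uM ketoconazole as 100% inhibition.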

[4] = Cell Viability - LYMP2-001 (AID 921); further: series mostly up to about 92 µM; nearly all actives have a fitted effect of over 70% in size
Outline: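 Human lymphoblastoid cells (Coriell), 2500 per well, were preincubated 5 hr at 37 C, then exposed to compounds in complete medium for 24 hr at 37 C. Cellular ATP was read by CellTiter-Glo luminescence; AC50 from Hill fits of concentration-response data.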

[5] = MultiTox-Fluor Cytotoxicity Assay - LYMP1-001 - Dead Cells (AID 946)
Outline: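 Seed 2500 LYMP1-001 cells/well, incubate 5 hr at 37 C; add compound, 16 hr at 37 C; add MultiTox-Fluor reagent, 60 min RT; read dead-cell fluorescence Ex/Em=485/520. Normalize to DMSO and 15 uM tetraoctylammonium bromide.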

[6] = MultiTox-Fluor Cytotoxicity Assay - LYMP1-001 - Live Cells (AID 947)
[7] = Cell Viability - LYMP1-002 - Assay at 16 hr (AID 948)
Outline: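 Human lymphoblastoid cells (LYMP1-002), 2500/well, were preincubated 5 hr at 37 C, then exposed to compounds for 16 hr at 37 C in complete medium. Cellular ATP was read by CellTiter-Glo luminescence after 30 min at room temperature; AC50 from Hill fits.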

[8] = MultiTox-Fluor Cytotoxicity Assay - LYMP1-002 - Live Cells (AID 955)
Outline: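 LYMP1-002 lymphoblastoid cells; 2500 cells/well; 16 hr compound exposure, 37 C; MultiTox-Fluor reagent 60 min RT; live-cell fluorescence Ex/Em=405/510; qHTS concentration-response, Hill-equation AC50; tetraoctylammonium bromide positive control.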

[9] = MultiTox-Fluor Cytotoxicity Assay - LYMP1-002 - Dead Cells (AID 960); further: nearly all actives have a fitted effect of over 60% in size
Outline: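 Readout: fluorescence at 485/520 from cell-impermeant bis-AAF-R110 cleaved by proteases leaking from damaged cells. LYMP1-002 lymphoblastoid line, 16 hr compound treatment at 37 C, concentration-response in qHTS format; Hill-equation AC50 values.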

[10] = MultiTox-Fluor Cytotoxicity Assay - LYMP1-003 - Dead Cells (AID 961); further: nearly all actives have a fitted effect of over 70% in size
Outline: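 LYMP1-003 lymphoblastoid, 2500 cells/well, 5 hr settle then 16 hr cpd at 37 C; MultiTox-Fluor reagent 60 min RT; Ex/Em 485/520 dead-cell signal; norm. DMSO = 0%, 15 uM tetraoctylammonium bromide = 100%; Hill AC50.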

[11] = MultiTox-Fluor Cytotoxicity Assay - LYMP1-003 - Live Cells (AID 962);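 further: cytotoxic hits lower the live-cell protease signal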
Outline: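 Readout: live-cell fluorescence (Ex/Em=405/510) from GF-AFC cleavage after 60 min MultiTox-Fluor reagent at room temperature. Lymphoblastoid LYMP1-003 cells, 16 hr compound treatment, 37 C. Concentration-response fitted to standard Hill equation for AC50.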

[12] = Cell Viability - LYMP1-003 - Assay at 24 hr (AID 963)
Outline: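 CellTiter-Glo luminescence (intracellular ATP) read after 24 hr, 37 C compound exposure of 2500 LYMP1-003 human lymphoblastoid cells/well in complete medium; qHTS concentration series; AC50 via standard Hill equation.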

[13] = Cell Viability - LYMP1-003 - Assay at 40 hr (AID 964); further: series mostly up to about 92 µM; nearly all actives have a fitted effect of over 60% in size
Outline: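 LYMP1-003 lymphoblastoid cells, 2500/well; 5 hr preincubation, 40 hr compound exposure, 37 C; CellTiter-Glo 30 min RT; luminescence; Hill-fit AC50. Positive control tetraoctylammonium bromide.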

[14] = Cell Viability - LYMP2-003 (AID 965);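 further: cells exposed to compounds for 24 h before reading; nearly all actives have a fitted effect of over 50% in size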
Outline: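 Human lymphoblastoid cells (2500/well) were pre-incubated 5 hr at 37 C, then exposed to compounds over a concentration range for 24 hr at 37 C. Intracellular ATP was read by CellTiter-Glo luminescence; AC50 came from Hill-equation fits.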

[15] = Cell Viability - LYMP2-004 (AID 966); further: nearly all actives have a fitted effect of over 65% in size
Outline: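 Luminescent ATP read-out (CellTiter-Glo, 30 min RT) after 24 hr compound exposure at 37 C; 2500 lymphoblastoid cells/well, complete medium. Decrease in ATP = cytotoxicity; AC50 from standard Hill model.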

[16] = Cell Viability - LYMP2-005 (AID 967); further: series mostly up to about 92 µM
Outline: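 CellTiter-Glo luminescence (cellular ATP) read-out; LYMP2-005 lymphoblastoid cells, 2500/well, 5 h pre-incubation, then 24 h compound exposure at 37 C in complete medium. Tetraoctylammonium bromide positive control; AC50 by standard Hill fit.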

[17] = Cell Viability - LYMP2-009 (AID 968); further: series mostly up to about 92 µM; nearly all actives have a fitted effect of over 55% in size
[18] = Cell Viability - LYMP2-011 (AID 969); further: nearly all actives have a fitted effect of over 60% in size
Outline: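 Luminescent ATP read-out (CellTiter-Glo, 30 min RT) after 24 hr compound exposure at 37 C in human lymphoblastoid cells, 2500 cells/well. Decreasing ATP indicates cytotoxicity; AC50 from standard Hill fit.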

[19] = Cell Viability - LYMP2-013 (AID 970); further: series mostly up to about 92 µM; nearly all actives have a fitted effect of over 55% in size
Outline: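 CellTiter-Glo luminescence (cellular ATP) read after 30 min at RT. Cells: human lymphoblastoid line, 2500/well, 24 hr compound exposure at 37 C. Tetraoctylammonium bromide positive control; AC50 via standard Hill fit of qHTS titrations.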

[20] = Cell Viability - LYMP2-017 (AID 972); further: series mostly up to about 92 µM; nearly all actives have a fitted effect of over 55% in size
Outline: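 Luminescent ATP read-out (CellTiter-Glo, 30 min RT) reports viable cell number. Cells: human lymphoblastoid line, 2500 per well, 5 hr preincubation, 24 hr compound exposure at 37 C. AC50 is derived from qHTS concentration-response data using the standard Hill model.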

[21] = Cell Viability - LYMP2-019 (AID 973); further: nearly all actives have a fitted effect of over 55% in size
Outline: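 qHTS, 1536-well; 2500 cells/well; 5 hr pre-incubation, 24 hr compound exposure, 37 C; CellTiter-Glo added, 30 min RT; luminescence read; AC50 via standard Hill equation.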

[22] = Cell Viability - LYMP2-021 (AID 974)
Outline: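 ATP luminescence (CellTiter-Glo, 30 min RT) after 24 h compound exposure at 37 C; 2500 human lymphoblastoid cells/well, 5 h settle beforehand. Cytotoxicity = concentration-dependent ATP drop, AC50 by Hill fit.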

[23] = Cell Viability - LYMP2-023 (AID 975)
Outline: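 CellTiter-Glo luminescence after 30 min at room temperature; decrease in intracellular ATP reflects toxicity. Cells: human lymphoblastoid line, 2500/well, 24 hr compound exposure at 37 C. AC50 fitted to standard Hill equation from concentration-response.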

[24] = Cell Viability - LYMP2-025 (AID 976); further: series mostly up to about 92 µM
Outline: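 CellTiter-Glo luminescence (cellular ATP) after 24 h compound exposure at 37 C; LYMP2-025 human lymphoblastoid cells, 2500/well, complete medium. Tetraoctylammonium bromide positive control. AC50 by Hill equation fit of qHTS concentration-response.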

Measured: Potency

COC(=O)c1ccccc1C(=O)OC
inactive: [1] | [2] | [3] | [4] | [5] | [6] | [7] | [8] | [9] | [10] | [11] | [12] | [13] | [14] | [15] | [16] | [17] | [18] | [19] | [20] | [21] | [22] | [23] | [24]
